{
  "source": "paper PMC4336329",
  "about": "(PLoS ONE, 2015)",
  "note": "About 2,200 (0.71%) of roughly 310,000 compounds showed an effect of 50% or more. Effects have a minus sign here. This excerpt belongs to a sample that is enriched for strong results.",
  "data": [
    {"biological_target": "human ether-à-go-go-related gene (hERG) potassium channel (human, UniProt Q12809)", "sequence (Q12809 whole entry, looked up)": "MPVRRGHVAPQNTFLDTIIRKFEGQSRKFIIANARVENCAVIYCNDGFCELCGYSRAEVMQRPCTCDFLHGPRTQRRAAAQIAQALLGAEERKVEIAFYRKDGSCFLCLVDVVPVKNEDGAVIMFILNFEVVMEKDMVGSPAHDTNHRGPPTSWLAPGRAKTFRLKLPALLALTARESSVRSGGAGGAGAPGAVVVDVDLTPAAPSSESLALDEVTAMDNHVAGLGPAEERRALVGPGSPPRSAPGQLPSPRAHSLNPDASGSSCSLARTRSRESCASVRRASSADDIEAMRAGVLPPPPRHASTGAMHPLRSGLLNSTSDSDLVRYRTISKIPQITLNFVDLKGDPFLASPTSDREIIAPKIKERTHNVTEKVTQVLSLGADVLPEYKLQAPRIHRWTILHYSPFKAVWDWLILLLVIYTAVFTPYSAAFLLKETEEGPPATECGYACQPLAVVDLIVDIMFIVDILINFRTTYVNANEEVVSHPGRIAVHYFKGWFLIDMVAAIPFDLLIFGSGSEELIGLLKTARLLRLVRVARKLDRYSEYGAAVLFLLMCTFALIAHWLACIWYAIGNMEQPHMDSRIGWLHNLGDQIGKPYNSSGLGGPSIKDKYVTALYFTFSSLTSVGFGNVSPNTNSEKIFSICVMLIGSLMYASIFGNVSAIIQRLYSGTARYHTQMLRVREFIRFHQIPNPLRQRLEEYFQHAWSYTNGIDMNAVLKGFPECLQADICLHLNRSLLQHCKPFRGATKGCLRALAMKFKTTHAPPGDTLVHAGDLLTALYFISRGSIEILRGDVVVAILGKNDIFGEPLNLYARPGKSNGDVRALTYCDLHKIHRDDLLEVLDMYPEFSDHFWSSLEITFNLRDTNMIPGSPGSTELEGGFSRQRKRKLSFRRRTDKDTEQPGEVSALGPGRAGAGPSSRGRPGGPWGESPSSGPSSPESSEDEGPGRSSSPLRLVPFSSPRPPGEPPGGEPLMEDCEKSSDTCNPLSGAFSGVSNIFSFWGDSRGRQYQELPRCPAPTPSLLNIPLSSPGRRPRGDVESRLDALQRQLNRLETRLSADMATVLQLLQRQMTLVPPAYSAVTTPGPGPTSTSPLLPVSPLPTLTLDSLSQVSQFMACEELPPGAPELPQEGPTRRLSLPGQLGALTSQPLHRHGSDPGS", "assay": "primary screen, population patch clamp on CHO cells stably expressing hERG; higher = less effect of the substance", "units": {"hERG current change (%, negative = inhibition) at 1uM": "%"}, "values": [
      {"compound": "C/C(=N\\Nc1cccc2cccnc12)c1ccc[nH]1", "hERG current change (%, negative = inhibition) at 1uM": 6.24},
      {"compound": "COc1cc(F)cc(-c2ccc3c(c2)c(-c2cccs2)c(-c2cc(OC)cc(OC)c2)n3C)c1", "hERG current change (%, negative = inhibition) at 1uM": 12.5},
      {"compound": "COc1cccc(NC(=O)CCN2CCC(C(N)=O)CC2)c1", "hERG current change (%, negative = inhibition) at 1uM": 16.9},
      {"compound": "Cc1ccc2nc(SCC(=O)NC3CCCCC3)nc(=O)n2c1", "hERG current change (%, negative = inhibition) at 1uM": -4.63},
      {"compound": "COc1ccc(C(=O)C2CCCN(Cc3c(C)[nH]c4ccccc34)C2)c(OC)c1", "note": "(centres unmarked)", "hERG current change (%, negative = inhibition) at 1uM": -28.6},
      {"compound": "COc1cc(C2CC(=O)Nc3cc(C)c(C)cc32)cc(OC)c1OC", "note": "(centres unmarked)", "hERG current change (%, negative = inhibition) at 1uM": 14.3},
      {"compound": "CC(C)CCN1C(Nc2ccccc2)=NC[C@@H]1Cc1ccccc1", "hERG current change (%, negative = inhibition) at 1uM": -15},
      {"compound": "COCCOc1ccc(C(F)(F)F)cc1NC(=O)c1ccc(C(F)(F)F)cc1", "hERG current change (%, negative = inhibition) at 1uM": 4.7},
      {"compound": "O=C(Nc1nnc(-c2ccccc2)s1)c1ccccc1F", "hERG current change (%, negative = inhibition) at 1uM": 13.3},
      {"compound": "Cc1ccc(Nc2nc(N)nc(CN3CCN(Cc4ccc5c(c4)OCO5)CC3)n2)cc1", "hERG current change (%, negative = inhibition) at 1uM": -53.4},
      {"compound": "CCCCCc1cc(=O)oc2c(C(CCN3CCCCC3)c3cc(OC)c(OC)c(OC)c3)c(OC)cc(OC)c12", "note": "(centres unmarked)", "hERG current change (%, negative = inhibition) at 1uM": -10.6},
      {"compound": "COC(=O)C(C)NC(=S)N1CC2C[C@@H](C1)Cn1c2cccc1=O", "note": "(some centres unmarked)", "hERG current change (%, negative = inhibition) at 1uM": 15.6},
      {"compound": "Cc1ccc(-c2cc(C(F)(F)F)n3nc(C(=O)Nc4ccon4)cc3n2)cc1C", "hERG current change (%, negative = inhibition) at 1uM": 7.99},
      {"compound": "COc1ccccc1Nc1nc(N)nc(CN2CC(C)CC(C)C2)n1", "note": "(centres unmarked)", "hERG current change (%, negative = inhibition) at 1uM": -70.8},
      {"compound": "COc1ccc(CN2CCN(Cc3ccccc3F)CC2)c(OC)c1.O=C(O)C(=O)O", "hERG current change (%, negative = inhibition) at 1uM": -36},
      {"compound": "CCOC(=O)c1ccc(NC(=S)N(CCN2CCCCCC2)Cc2cccs2)cc1", "hERG current change (%, negative = inhibition) at 1uM": 8.82},
      {"compound": "COc1ccc(CCN(C)CC(O)COc2c(C)ccc(C)c2C)cc1OC", "note": "(centres unmarked)", "hERG current change (%, negative = inhibition) at 1uM": -68.7},
      {"compound": "CCCCCCCCCCOC(=O)Cn1c(COc2ccccc2)[n+](C)c2ccccc21.[Cl-]", "hERG current change (%, negative = inhibition) at 1uM": -46.5},
      {"compound": "Cc1ccc(C(=O)N/C(=C\\c2ccc(-c3ccccc3[N+](=O)[O-])o2)C(=O)NCCCN(C)C)cc1", "hERG current change (%, negative = inhibition) at 1uM": -14.9},
      {"compound": "N=c1c(C(=O)NC2CCCCC2)cc2c(=O)n3ccccc3nc2n1Cc1ccco1", "hERG current change (%, negative = inhibition) at 1uM": -59.1},
      {"compound": "Cc1ccsc1/C=N/n1c(-c2ccncc2)n[nH]c1=S", "hERG current change (%, negative = inhibition) at 1uM": 19.8},
      {"compound": "COc1ccc(C(CCN2CCOCC2)c2c(OC)cc(OC)c3c(C)cc(=O)oc23)cc1", "note": "(centres unmarked)", "hERG current change (%, negative = inhibition) at 1uM": -32.6},
      {"compound": "O=C1N(c2ccc(Cl)cc2)C(c2cccnc2)N2CCCN12", "note": "(centres unmarked)", "hERG current change (%, negative = inhibition) at 1uM": 6.95},
      {"compound": "COc1ccc(CCN=Cc2c(C)[nH]n(-c3ccc([N+](=O)[O-])cc3)c2=O)cc1OC", "hERG current change (%, negative = inhibition) at 1uM": 7},
      {"compound": "COc1ccc(C2OC(=O)CC2C(=O)N2CCN(c3cc(Cl)ccc3C)CC2)cc1OC", "note": "(centres unmarked)", "hERG current change (%, negative = inhibition) at 1uM": 7.68},
      {"compound": "COc1cccc(NC(=S)N2CCN(c3ccc([N+](=O)[O-])cc3)CC2)c1", "hERG current change (%, negative = inhibition) at 1uM": -9.45},
      {"compound": "Cc1cccn2c(=O)c3cc(S(=O)(=O)c4ccc(Br)cc4)c(=N)n(C4CCCCC4)c3nc12", "hERG current change (%, negative = inhibition) at 1uM": 26},
      {"compound": "Cc1ccc2nsnc2c1NC(=O)c1cccnc1Cl", "hERG current change (%, negative = inhibition) at 1uM": 15.1},
      {"compound": "C=C1CC(C)OC(c2ccccc2OCC(O)CN2CCCCC2)C1", "note": "(centres unmarked)", "hERG current change (%, negative = inhibition) at 1uM": -63.3},
      {"compound": "OCCC1CN(Cc2cc3c(cc2Cl)OCO3)CCN1Cc1ccccc1", "note": "(centres unmarked)", "hERG current change (%, negative = inhibition) at 1uM": -1.48},
      {"compound": "O=C1CC(=C2c3ccccc3-c3ccccc32)C(=O)N1CCN1CCN(c2cccc(Cl)c2)CC1", "hERG current change (%, negative = inhibition) at 1uM": 7.4},
      {"compound": "O=C(NC1CC2CCCC(C1)N2Cc1ccccc1)c1cccc(Cl)c1", "note": "(centres unmarked)", "hERG current change (%, negative = inhibition) at 1uM": -12.1},
      {"compound": "CCN1CCN(c2nc(-c3cccnc3)nc3ccccc23)CC1.Cl", "hERG current change (%, negative = inhibition) at 1uM": -18.4},
      {"compound": "O=C(Nc1ccccc1SCC1CSc2nc3ccccc3c(=O)n21)c1ccccc1Cl", "note": "(centres unmarked)", "hERG current change (%, negative = inhibition) at 1uM": -53.2},
      {"compound": "CCN1C(=O)C(CC(=O)Nc2ccc(Cl)cc2)N(NC(=O)c2ccncc2)C1=S", "note": "(centres unmarked)", "hERG current change (%, negative = inhibition) at 1uM": 12.2},
      {"compound": "O=C(CSc1nc2c(sc3ccccc32)c(=O)n1CCCN1CCCC1)NCc1ccccc1", "hERG current change (%, negative = inhibition) at 1uM": -67.9},
      {"compound": "CC(=O)Nc1ccc(SC[C@H](c2ccccc2)N2CCN(CCc3ccccc3)CCC2=O)cc1", "hERG current change (%, negative = inhibition) at 1uM": -56},
      {"compound": "Cc1cccc(OCC(=O)NC(=S)Nc2ccc(S(=O)(=O)NC3CCCCC3)cc2)c1", "hERG current change (%, negative = inhibition) at 1uM": 11.2},
      {"compound": "CCN(CC)S(=O)(=O)c1ccc(/C=C/C(=O)OCC(=O)NNC(=O)c2ccc(OC)cc2)cc1", "hERG current change (%, negative = inhibition) at 1uM": 9.94},
      {"compound": "c1nc(NCC2(N3CCOCC3)CCCCC2)c2ccsc2n1", "hERG current change (%, negative = inhibition) at 1uM": -54.5},
      {"compound": "CCOC(=O)C1CCN(CC(=O)c2ccc(O)c(C)c2O)CC1", "hERG current change (%, negative = inhibition) at 1uM": 12.3},
      {"compound": "Cc1ccc(NC(=O)CSc2nnc(Cn3cnc4ccccc43)o2)c(C)c1", "hERG current change (%, negative = inhibition) at 1uM": 20.5},
      {"compound": "CCN1CCCC1CNC(=O)c1cc2cc(F)ccc2[nH]1", "note": "(centres unmarked)", "hERG current change (%, negative = inhibition) at 1uM": -53.8},
      {"compound": "Br.CCOC(=O)c1c(CSC(=N)N)n(C)c2cc(Br)c(OC(C)=O)cc12", "hERG current change (%, negative = inhibition) at 1uM": -36.7},
      {"compound": "COc1ccc(NC(=O)CN2CCN(Cc3ccc4c(c3)OCO4)CC2)cc1OC.O=C(O)C(=O)O", "hERG current change (%, negative = inhibition) at 1uM": 4.15},
      {"compound": "COc1ccc(OC)c(CN2CCC(CNC(=O)Nc3cccc(Cl)c3)CC2)c1", "hERG current change (%, negative = inhibition) at 1uM": -26.3},
      {"compound": "FC(F)Oc1ccc(-n2cc(-c3ccc(Cl)cc3)[n+]3c2CCCCC3)cc1.[Br-]", "hERG current change (%, negative = inhibition) at 1uM": -45.2},
      {"compound": "CCCCc1nc(Cl)c(C#N)c2c1CCCC2", "hERG current change (%, negative = inhibition) at 1uM": 5.82},
      {"compound": "O=C(NCCC1CCCCN1S(=O)(=O)c1ccc(F)cc1)C(=O)Nc1ccccc1", "note": "(centres unmarked)", "hERG current change (%, negative = inhibition) at 1uM": 7.03},
      {"compound": "Cc1ccc(C(=O)N/C(=C/c2ccco2)C(=O)N2CCOCC2)cc1", "hERG current change (%, negative = inhibition) at 1uM": 8.19},
      {"compound": "CNC(=S)NC1CC2CCCC(C1)N2Cc1ccc(C)cc1", "note": "(centres unmarked)", "hERG current change (%, negative = inhibition) at 1uM": -4.5},
      {"compound": "Cc1cc(-c2nn(-c3ccccc3F)cc2CN2CCN(c3ccncc3)CC2)c(C)s1", "hERG current change (%, negative = inhibition) at 1uM": -69.3},
      {"compound": "Cc1ccc(S(=O)(=O)N(C(=O)c2ccncc2)c2ccc3oc4c(c3c2)CCCC4)cc1[N+](=O)[O-]", "hERG current change (%, negative = inhibition) at 1uM": 19.2},
      {"compound": "COc1ccc(C(=O)C2CCCN(Cc3ccccn3)C2)c(OC)c1", "note": "(centres unmarked)", "hERG current change (%, negative = inhibition) at 1uM": -3.83},
      {"compound": "O=C(CN1CCN(Cc2ccc(F)cc2)CC1)Nc1nc2ccccc2s1", "hERG current change (%, negative = inhibition) at 1uM": -54},
      {"compound": "CCc1ccc(-c2nc(CN3CCCC(C(=O)NCCc4ccc(OC)c(OC)c4)C3)c(C)o2)cc1", "note": "(centres unmarked)", "hERG current change (%, negative = inhibition) at 1uM": -3.23}
    ]}
  ]
}
